A short description of assay [1]: NCI Yeast Anticancer Drug Screen. Data for the rad50 strain (AID 155).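 Note: 0% = growth of vehicle-only cultures of the same strain.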 Conditions: S. cerevisiae rad50 strain growth inhibition, active compounds read high. Summed up: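 A DNA repair-deficient yeast mutant serves as the test organism; compound-induced growth inhibition is calculated against vehicle-treated cells.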
The nature of assay [2]: NCI Yeast Anticancer Drug Screen. Data for the mec2-1 strain (AID 157). To be noted: S. cerevisiae mec2-1 strain, active compounds read high. Summed up: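 Using mec2-1 yeast: add compound, measure growth, express inhibition versus vehicle-treated cultures.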
A short description of assay [3]: NCI Yeast Anticancer Drug Screen. Data for the sgs1 mgt1 strain (AID 161).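 Note: 0% = growth of cultures given vehicle only.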 To be noted: S. cerevisiae sgs1 mgt1 strain, active compounds read high. Put shortly:
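Growth of a repair-deficient yeast mutant was monitored after compound treatment and expressed as inhibition relative to vehicle-treated cultures.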

Assay [4] is described as follows: NCI Yeast Anticancer Drug Screen. Data for the cln2 rad14 strain (AID 165).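 Note: 0% = growth equal to vehicle treated cultures.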 To be noted: S. cerevisiae cln2 rad14 strain, active compounds read high. Summed up:
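Yeast strain cln2 rad14, bearing defects in cell cycle control and DNA repair, serves as the test system; values reflect growth inhibition compared with vehicle.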

Assay [5] is described as follows: NCI Yeast Anticancer Drug Screen. Data for the bub3 strain (AID 167). To be noted: S. cerevisiae bub3 mutant strain, active compounds read high. Summed up:
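Inhibition values come from growth of compound-treated mutant yeast normalised to vehicle-treated controls.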

A short description of assay [6]: NCI Yeast Anticancer Drug Screen. Data for the mlh1 rad18 strain (AID 175). To be noted: S. cerevisiae mlh1 rad18 strain growth inhibition, active compounds read high. Put shortly:
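Steps: expose repair-defective yeast to compound; measure growth; express inhibition against vehicle-treated controls.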

Setting [7] is: at 5.0 µM (retest, dose inferred, filed as 0.5).
The mark [8] stands for this setting: at 50.0 µM (retest, dose inferred, filed as 5.0).

Compounds without any hit were thinned out: in the full panel of roughly 79,000, 15% have a hit. Values without a mark were called inactive. The source made the active and inactive calls. Cut-off read from the data, not from the text of the source: active = growth inhibition above about 70%; inactive = the rest.

As to `CCOP(=O)(OCC)Oc1cc(C)c(SC#N)c(C)c1`, the growth inhibition in assay [1] (setting [7]) was -6%; in assay [1] (setting [8]), -7%; in assay [1] (at 50.0 µM), 29.6%; in assay [2] (setting [7]) it was -2%; in assay [2] (setting [8]), 3%; in assay [2] (at 50.0 µM), 20.6%. Moreover, the growth inhibition in assay [3] (setting [7]) was 10%; in assay [3] (setting [8]), 25%; in assay [3] (at 50.0 µM), 17.1%; in assay [4] (setting [7]), -7%; in assay [4] (setting [8]), -6%; in assay [4] (at 50.0 µM), 66.3%. The growth inhibition is -3% in assay [5] (setting [7]); 18% in assay [5] (setting [8]); 53.7% in assay [5] (at 50.0 µM); 10% in assay [6] (setting [7]); 76% (active) in assay [6] (setting [8]); 34% in assay [6] (at 50.0 µM).

On to `CCN(CC)P1(=O)OC(c2ccccc2)=CCN1c1ccc(OC)cc1` (configuration not stated), for which the growth inhibition was 0% in assay [1] (setting [7]); 85% (active) in assay [1] (setting [8]); 97.3% (active) in assay [1] (at 50.0 µM); -1% in assay [2] (setting [7]); 82% (active) in assay [2] (setting [8]); 95.3% (active) in assay [2] (at 50.0 µM). The growth inhibition is -24% in assay [3] (setting [7]); 95% (active) in assay [3] (setting [8]); 97.8% (active) in assay [3] (at 50.0 µM); -7% in assay [4] (setting [7]); 78% (active) in assay [4] (setting [8]); 83% (active) in assay [4] (at 50.0 µM). Moreover, the growth inhibition is 10% in assay [5] (setting [7]); 91% (active) in assay [5] (setting [8]); 96.2% (active) in assay [5] (at 50.0 µM); 2% in assay [6] (setting [7]); 91% (active) in assay [6] (setting [8]); 96.3% (active) in assay [6] (at 50.0 µM).

With `[Cl][Hg].c1ccc([As]c2ccc(-c3ccccc3)cc2)cc1` (configuration not stated), the growth inhibition is 99% (active) in assay [1] (setting [7]); 90% (active) in assay [1] (setting [8]); 99% (active) in assay [1] (at 50.0 µM); 99% (active) in assay [2] (setting [7]); 92% (active) in assay [2] (setting [8]); 99.4% (active) in assay [2] (at 50.0 µM). Moreover, the growth inhibition in assay [3] (setting [7]) was 100% (active); in assay [3] (setting [8]) it was 93% (active); in assay [3] (at 50.0 µM), 99.2% (active); in assay [4] (setting [7]) it was 99% (active); in assay [4] (setting [8]), 91% (active); in assay [4] (at 50.0 µM), 99% (active). Moreover, the growth inhibition in assay [5] (setting [7]) is 99% (active); in assay [5] (setting [8]), 92% (active); in assay [5] (at 50.0 µM), 98.5% (active); in assay [6] (setting [7]), 100% (active); in assay [6] (setting [8]), 92% (active); in assay [6] (at 50.0 µM) it was 99% (active).

Turning to `C/C(=C\c1ccc2c(c1)OCO2)[N+](=O)[O-]`, the growth inhibition in assay [1] (setting [7]) was 93% (active); in assay [1] (setting [8]) it was 98% (active); in assay [1] (at 50.0 µM), 98.2% (active); in assay [2] (setting [7]), 7%; in assay [2] (setting [8]), 100% (active); in assay [2] (at 50.0 µM) it was 73.5% (active). Further, the growth inhibition is 16% in assay [3] (setting [7]); 97% (active) in assay [3] (setting [8]); 83.4% (active) in assay [3] (at 50.0 µM); -6% in assay [4] (setting [7]); 99% (active) in assay [4] (setting [8]); 40.1% in assay [4] (at 50.0 µM). Moreover, the growth inhibition in assay [5] (setting [7]) was 10%; in assay [5] (setting [8]), 96% (active); in assay [5] (at 50.0 µM) it was 51%; in assay [6] (setting [7]) it was 11%; in assay [6] (setting [8]) it was 99% (active); in assay [6] (at 50.0 µM), 70.8% (active).

As to `CC(C)=[CH][Sb]([Br])([CH]=C(C)C)([CH]=C(C)C)[CH]=C(C)C`, the growth inhibition was -1% in assay [1] (setting [7]); 11% in assay [1] (setting [8]); 50.8% in assay [1] (at 50.0 µM); -4% in assay [2] (setting [7]); 17% in assay [2] (setting [8]); 33.7% in assay [2] (at 50.0 µM). Further, the growth inhibition in assay [3] (setting [7]) is -4%; in assay [3] (setting [8]), 14%; in assay [3] (at 50.0 µM), 18.9%; in assay [4] (setting [7]), -8%; in assay [4] (setting [8]), 3%; in assay [4] (at 50.0 µM) it was -17.4%. For the same compound, the growth inhibition in assay [5] (setting [7]) is 11%; in assay [5] (setting [8]), 13%; in assay [5] (at 50.0 µM), 30.7%; in assay [6] (setting [7]), -7%; in assay [6] (setting [8]) it was 12%; in assay [6] (at 50.0 µM) it was 24.4%.

Turning to `CC1(C)CC(=O)C([Se]C2=C(O)CC(C)(C)CC2=O)=C(O)C1`, the growth inhibition is 96% (active) in assay [1] (setting [7]); 99% (active) in assay [1] (setting [8]); 99.6% (active) in assay [1] (at 50.0 µM); 91% (active) in assay [2] (setting [7]); 99% (active) in assay [2] (setting [8]); 99.8% (active) in assay [2] (at 50.0 µM). Further, the growth inhibition is 86% (active) in assay [3] (setting [7]); 99% (active) in assay [3] (setting [8]); 99.8% (active) in assay [3] (at 50.0 µM); 35% in assay [4] (setting [7]); 99% (active) in assay [4] (setting [8]); 99.4% (active) in assay [4] (at 50.0 µM). The growth inhibition in assay [5] (setting [7]) was 40%; in assay [5] (setting [8]), 99% (active); in assay [5] (at 50.0 µM), 99.6% (active); in assay [6] (setting [7]) it was 94% (active); in assay [6] (setting [8]), 99% (active); in assay [6] (at 50.0 µM) it was 99.3% (active).

As for `CN1c2cccc[c]2[Sn]([CH3])([CH3])[c]2ccccc21`, the growth inhibition is 98% (active) in assay [1] (setting [7]); 99% (active) in assay [1] (setting [8]); 99.4% (active) in assay [1] (at 50.0 µM); 99% (active) in assay [2] (setting [7]); 99% (active) in assay [2] (setting [8]); 99.2% (active) in assay [2] (at 50.0 µM). In addition, the growth inhibition was 97% (active) in assay [3] (setting [7]); 99% (active) in assay [3] (setting [8]); 99.5% (active) in assay [3] (at 50.0 µM); 77% (active) in assay [4] (setting [7]); 100% (active) in assay [4] (setting [8]); 94% (active) in assay [4] (at 50.0 µM). In addition, the growth inhibition in assay [5] (setting [7]) was 7%; in assay [5] (setting [8]), 99% (active); in assay [5] (at 50.0 µM), 99.2% (active); in assay [6] (setting [7]), 98% (active); in assay [6] (setting [8]), 99% (active); in assay [6] (at 50.0 µM), 99.3% (active).

Consider `C[CH2][Sn]1([CH2]C)[c]2ccccc2Oc2cccc[c]21`, for which the growth inhibition in assay [1] (setting [7]) is 99% (active); in assay [1] (setting [8]) it was 98% (active); in assay [1] (at 50.0 µM), 99% (active); in assay [2] (setting [7]) it was 99% (active); in assay [2] (setting [8]), 99% (active); in assay [2] (at 50.0 µM), 99.4% (active). Also, the growth inhibition in assay [3] (setting [7]) is 99% (active); in assay [3] (setting [8]) it was 99% (active); in assay [3] (at 50.0 µM), 99.3% (active); in assay [4] (setting [7]), 97% (active); in assay [4] (setting [8]) it was 98% (active); in assay [4] (at 50.0 µM) it was 98.8% (active). For the same compound, the growth inhibition is 99% (active) in assay [5] (setting [7]); 99% (active) in assay [5] (setting [8]); 99.2% (active) in assay [5] (at 50.0 µM); 99% (active) in assay [6] (setting [7]); 99% (active) in assay [6] (setting [8]); 99% (active) in assay [6] (at 50.0 µM).

As to `CCCCCCCCCCCCCCCCCC(=O)[O][Hg][c]1ccccc1`, the growth inhibition was 33% in assay [1] (setting [7]); 96% (active) in assay [1] (setting [8]); 90.7% (active) in assay [1] (at 50.0 µM); 43% in assay [2] (setting [7]); 98% (active) in assay [2] (setting [8]); 91.5% (active) in assay [2] (at 50.0 µM). In addition, the growth inhibition in assay [3] (setting [7]) is 100% (active); in assay [3] (setting [8]), 99% (active); in assay [3] (at 50.0 µM), 94% (active); in assay [4] (setting [7]), 99% (active); in assay [4] (setting [8]) it was 100% (active); in assay [4] (at 50.0 µM), 92.3% (active). Moreover, the growth inhibition in assay [5] (setting [7]) is 99% (active); in assay [5] (setting [8]), 100% (active); in assay [5] (at 50.0 µM), 90% (active); in assay [6] (setting [7]), 34%; in assay [6] (setting [8]), 100% (active); in assay [6] (at 50.0 µM) it was 90.2% (active).
